This is one part of a sample in which hits are shown more often than they occur.
BL2 CD40 inh – CD40 pathway inhibition in BL2 cells | 83,000 tested, 0.94% active | inhibition, % at 10 µM | BL2 NF-kB luciferase reporter, CD40L-induced, 4 h | AID 1053188;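 active = mean inhibition of at least 50% with a set share of replicates also reaching that level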;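 also: 0% = neutral control wells and 100% = IKK inhibitor VII at 50 µM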
An asterisk follows results filed as active; ! = not active in a repeat; [ ] = dose if it differs, or a comment.

SMILES | BL2 CD40 inh
COc1ccc(C(=O)Nc2ccc(N3CCOCC3)cc2)cc1S(=O)(=O)N1CCCC1 | -9.3
CN1c2ccc(C#Cc3cccnc3)cc2[C@@H]2[C@@H](CCN2C(=O)C2CCC2)[C@H]1CO | 1.5
Cc1ccc(-c2ccc(C3[C@@H]4CN(Cc5ccccc5)C[C@H]3N4)cc2)cc1 (stereo partly drawn) | 3.3[25 µM]
Cc1ccccc1S(=O)(=O)N1[C@@H]2CNC[C@H]1[C@@H]2c1ccc(-c2ccc(C#N)cc2)cc1 | 8.3[25 µM]
C[C@@H]1CN([C@@H](C)CO)C(=O)c2cc(NC(=O)Nc3ccc(C(F)(F)F)cc3)ccc2O[C@@H](C)CCCCO[C@H]1CN(C)CC1CCCCC1 | 5.0[25 µM]
O=S(=O)(c1cccs1)N1CCCCN2[C@H](CO)[C@H](c3ccc(Br)cc3)[C@@H]2C1 | 14.0[25 µM]
N#C[C@H]1[C@@H](c2ccccc2-c2ccccc2F)[C@@H](CO)N1C(=O)C1CC1 | 35.1[25 µM]
O=C(C1CCOCC1)N1[C@@H](CO)[C@@H](c2ccccc2)C12CN(Cc1cccc(Cl)c1)C2 | 1.1[25 µM]
O=C(C[C@H]1CC[C@@H]2[C@H](COC[C@@H](O)CN2Cc2nccs2)O1)NCc1ccccc1Cl | 9.0[25 µM]
COc1ccc(OCc2cccc(C(=O)Nc3cc(C)on3)c2)cc1 | 3.5
O=C(/C=C/c1ccccc1)CC(O)(c1ccccc1)C(F)(F)F (stereo not drawn) | 22.4
O=C1NNC(=O)C1c1ccccc1 | 6.6
CNC[C@H]1OCc2ccccc2-c2c(n(C)c3ccccc23)C(=O)N([C@@H](C)CO)C[C@@H]1C | -4.6
COc1ccc(-c2ccc3c(c2)[C@@H]2[C@@H](CCN2C(=O)Nc2ccc(F)cc2)[C@H](CO)N3C)cc1 | 12.2
CC1(C)CC(Nc2ccc(Nc3ccccc3)cc2)CC(C)(C)N1 | 100.1*
COc1ccc2c3c(n(C)c2c1)[C@@H](CO)N(CC1CC1)CC31CN(Cc2ccc(F)cc2)C1 | 5.3[25 µM]
O=C([C@@H]1[C@@H](CO)[C@@H]2Cn3c(ccc(-c4cccnc4)c3=O)[C@H]1N2Cc1cccnc1)N1CCOCC1 | 8.6[25 µM]
C[C@H](CO)N1C[C@H](C)[C@@H](CN(C)C(=O)NC2CCCCC2)OCc2ccccc2-c2ccccc2C1=O | -10.7[25 µM]
CC(=O)N(C)C[C@@H]1Oc2c(NS(C)(=O)=O)cccc2C(=O)N(C)C[C@@H]1C | 3.4
COc1ccc(C2C(=O)c3ccccc3C2=O)cc1 | -8.8
O=C(O)c1ccc([N+](=O)[O-])cc1 | 6.4
CO[C@H](CN(C)C(=O)Nc1ccc(Cl)cc1)[C@@H](C)CN(Cc1ccccc1Cl)[C@H](C)CO | -8.8[25 µM]
CCCC#Cc1cnc2c(c1)C(=O)N([C@@H](C)CO)C[C@@H](C)[C@@H](CN(C)C(=O)Cc1ccncc1)O2 | 6.9[25 µM]
C[C@H](CO)N1C[C@H](C)[C@H](CN(C)CC2CCCCC2)OCCCC[C@H](C)Oc2ccc(NC(=O)Nc3ccc(C(F)(F)F)cc3)cc2C1=O | 76.1*[25 µM]
Fc1ccc(CN2[C@@H]3CN(CC(F)(F)F)C[C@H]2C3c2ccccc2)cc1 (stereo partly drawn) | 1.2
SMILES | BL2 CD40 inh
CCCCCCCCCC[n+]1cccc2c3ccccc3ccc21 | 93.8*
O=C(Cc1ccncc1)Nc1ccc2c(c1)[C@@H]1C[C@@H](CC(=O)N3CCc4ccccc4C3)O[C@H](CO)[C@@H]1O2 | 3.7[25 µM]
COc1ccc(C#Cc2ccc([C@@H]3[C@H]4CN(C(=O)Nc5cccc(F)c5)CCCCN4[C@H]3CO)cc2)cc1 | 5.3[25 µM]
c1ccc(-c2ccc(-c3ccccn3)nn2)nc1 | 52.1*
Cc1[nH]c2ccccc2c1C1=CC(=O)C=CC1=O | 90.7*
O=C(NCC[C@H]1CC[C@@H](NC(=O)C2CCCC2)[C@@H](CO)O1)c1cnccn1 | 2.2
Nc1c(C(=O)N2CCOCC2)sc2nc3c(cc12)CCCC3 | 69.1*
CO[C@@H](CN(C)Cc1ccc2c(c1)OCO2)[C@@H](C)CN(C(=O)Nc1ccc(F)cc1)[C@H](C)CO | -1.2[25 µM]
O=S(=O)(Nc1cccc2cccnc12)c1ccc(S(=O)(=O)N2CCCC2)cc1 | 76.0*
N#C[C@@H]1[C@@H](c2ccc(C#Cc3ccccc3F)cc2)[C@H](CO)N1C(=O)C1CCCC1 | -6.6
O=C(Nc1ncccc1O)c1ccc(OCC2CCCO2)cc1 (stereo not drawn) | 38.9
O=C(Cc1ccncc1)Nc1ccc2c(c1)[C@H]1C[C@H](CC(=O)N3CCc4ccccc4C3)O[C@@H](CO)[C@H]1O2 | 1.4[25 µM]
CCCCCCCn1c2c(c(=N)c3ccccc31)CCC2 | 84.0*
c1cncc(-c2ccc(C3[C@@H]4CN(Cc5nccs5)C[C@H]3N4)cc2)c1 (stereo partly drawn) | 12.4[25 µM]
CN(C)C(=O)c1cc(-c2ccccc2)no1 | -47.9
C[C@@H]1CCCCO[C@H](CN(C)Cc2ccc(Cl)c(Cl)c2)[C@@H](C)CN([C@H](C)CO)C(=O)c2cc(NS(=O)(=O)c3cccs3)ccc2O1 | 31.4[25 µM]
Cc1ccc(-c2ccc(C3[C@@H]4CN(Cc5cccc(F)c5)C[C@H]3N4)cc2)cc1 (stereo partly drawn) | 61.9*
CC(C)(C)[S@@](=O)N1Cc2cc(C(=O)NCC(F)(F)F)nc(-c3cccc(-c4cccc(F)c4)c3)c2[C@H]1CCO | -12.8[25 µM]
Cc1cccc(-c2ccccc2[C@H]2[C@@H](C#N)N(c3ncc(-c4ccccc4)s3)[C@@H]2CO)c1 | -16.3[25 µM]
CC(C)NC(=O)Nc1ccc2c(c1)CC(=O)N(C)C[C@H](C)[C@@H](CN(C)S(C)(=O)=O)O2 | 6.0
Cc1cccnc1Nc1ncnc(N)c1[N+](=O)[O-] | 2.7
CCCNC(=O)N1CC2(CCN(C(=O)Nc3cccc(F)c3)CC2)c2c(n(C)c3cc(OC)ccc23)[C@@H]1CO | 33.7[25 µM]
COc1cccc(CNC(=O)[C@H]2[C@H](CO)[C@H]3Cn4c(cccc4=O)[C@@H]2N3C(=O)C2CCCCC2)c1 | -5.8
C[C@H]1CN([C@@H](C)CO)C(=O)c2cccc(NS(=O)(=O)c3ccc(Cl)cc3)c2O[C@H]1CN(C)Cc1ccc(C(=O)Nc2ccccc2N)cc1 | -42.6[25 µM]
CC(C)(C)OC(=O)COc1cc(OCC(=O)OC(C)(C)C)c2c(=O)cc(-c3ccccc3)oc2c1 | 56.7*!
SMILES | BL2 CD40 inh
NC(=S)NN=Cc1nccc2c(C(F)(F)C(F)(F)C(F)(F)F)cccc12 | 31.2
N#C[C@H]1[C@@H](c2ccc(C#Cc3cccc(F)c3)cc2)[C@@H](CO)N1C(=O)C1CCCC1 | 0.6
CN(C)C(=O)c1cccc(-c2ccc([C@H]3[C@H](CO)N4C(=O)CN(C(=O)C5CCCC5)C[C@@H]34)cc2)c1 | 2.5
Cc1nc2sccn2c(=O)c1CCN1CCC(=C(c2ccc(F)cc2)c2ccc(F)cc2)CC1 | 27.5*
O=C(O)C[C@H]1C=C[C@@H](NC(=O)Nc2cc(F)ccc2F)[C@H](CO)O1 | 2.4[25 µM]
C[C@@H]1CN([C@@H](C)CO)C(=O)c2c(c3ccccc3n2C)-c2ccccc2CO[C@@H]1CN(C)Cc1cccc(C(F)(F)F)c1 | 62.4*[25 µM]
O=C1CCN(Cc2ccc(Cl)cc2Cl)C(=O)N1 | 5.9
CC12CN3CC(C)(CN(C1)C3c1ccc([N+](=O)[O-])o1)C2 (stereo not drawn) | -5.0
O=C1c2ccccc2C(=O)C1c1ccc2ccccc2n1 | 52.4*
CC(C)NC(=O)N1[C@H](C#N)[C@@H](c2ccc(C#CC3CCCCC3)cc2)[C@@H]1CO | -3.5
COc1ccc(-c2ccc(C3[C@H]4CNC[C@@H]3N4C(=O)Nc3ccc4c(c3)OCO4)cc2)cc1 (stereo partly drawn) | -34.2
C[C@H]1CN([C@@H](C)CO)C(=O)CCCn2cc(nn2)CO[C@@H]1CN(C)Cc1ccc2cccnc2c1 | -6.1[25 µM]
C[C@H]1CN([C@@H](C)CO)C(=O)c2ccccc2-c2ccccc2CO[C@@H]1CN(C)Cc1ccc(C(F)(F)F)cc1 | 3.6
CN(C[C@H]1N[C@H](CO)[C@@H]1c1ccc(-c2cccnc2)cc1)C(=O)NC1CCCC1 | 2.5[25 µM]
O=C(C1CCCC1)N1[C@@H]2CN(S(=O)(=O)c3ccc(F)cc3)c3ccccc3[C@@H]2[C@@H]1CO | 5.8
CCOC(=O)C1CCN(Cc2ccc(O)c3ncccc23)CC1 | 103.2*
C[C@@H]1COCn2nncc2CC[C@H](Cc2ccc(-c3ccccc3)cc2)C(=O)N1 | 4.3[25 µM]
O=C(CCS(=O)(=O)c1ccccc1)N(CCCN1CCOCC1)c1nc2ccccc2s1 | 96.2*
CN(C)c1ccc(NC(=O)c2ccc3c(c2)nnn3C)cc1 | -57.8

Compound activity (PubChem)
